Screening data from PubChem.
Hits are enriched below; roughly 1.8% of the tested compounds scored in any of these assays.
KLF5 inhibitor = suppresses KLF5 promoter-driven expression. DLD-1 KLF5 promoter-luciferase reporter, luminescence. AID 1700. hit rate 0.23% among 290,000. inhibition, % at 5 µM;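 active = inhibition above a per-plate limit of that plate's mean compound inhibition plus 3 SD, cut at about 60% in these data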;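 also: higher means less KLF5 promoter-driven luciferase light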
BaF3 parental = counter-screen for JAK2V617F inhibitors: parental Ba/F3 viability inhibitors | inhibition, % at 5.6 µM | hit rate 1.1% among 220,000 | CellTiter-Glo ATP luminescence;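 active = inhibition above a per-campaign cutoff, the mean inhibition of all tested compounds plus 3 SD, cut at about 27% in these data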
APP 5UTR inh = APP translation inhibition; SH-SY5Y APP 5'UTR-luciferase reporter, luminescence; inhibition, % at 2 µM; hit rate 0.82% among 190,000; AID 1285;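 active = inhibition above a set limit, derived from the sample mean plus 3 SD, cut at about 45% in these data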
Ba/F3 V617F tox = reduce viability of Ba/F3 cells dependent on JAK2V617F; inhibition, % at 5.6 µM; hit rate 1.1% among 220,000; Ba/F3 EpoR-JAK2V617F viability, ATP luminescence; AID 1446;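 active = inhibition above the campaign mean plus 3 SD over all tested compounds, cut at about 24% in these data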;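 also: cytokine-independent growth of Ba/F3 cells driven by EpoR plus mutant JAK2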
IEC-6 cytotox = counter-screen for KLF5 inhibitors: cytotoxicity in IEC-6 cells. IEC-6 cytotoxicity, luminescence viability. inhibition, % at 5 µM. hit rate 0.78% among 290,000
IEC-6 cytotox cf = IEC-6 cytotoxicity, confirmation assay; shares compounds with IEC-6 cytotox; IEC-6 rat intestinal epithelial viability, luminescence; inhibition, % at 5 µM; hit rate 63% among 1,900
Hits are given with their value; – = inactive; · = not tested or not shown. Rule as the data show it, unless noted: active = inhibition above about 22%; inactive = the rest.

SMILES	KLF5 inhibitor	BaF3 parental	APP 5UTR inh	Ba/F3 V617F tox	IEC-6 cytotox	IEC-6 cytotox cf
O=C(NC1CCCC1)c1cc(-c2ccc(Cl)cc2)on1	–	·	·	·	–	·
C=CCN1C(=O)N/C(=C/c2ccc(N3CCOCC3)o2)C1=O	–	78	88	95	32	–
O=[N+]([O-])c1ccc(N=Nc2ncc[nH]2)cc1	–	·	·	·	81	–
Cn1c(=O)c2nc(NCc3ccccc3)cnc2n(C)c1=O	–	–	–	–	–	·
Cc1ccc(S(=O)(=O)c2ccc([N+](=O)[O-])cn2)cc1	–	·	·	·	101	–
C=CCN1C(=O)C(O)(CC(=O)c2ccco2)c2cc(Br)ccc21 (stereo not drawn)	–	–	–	–	87	23
COc1cccc(NC(=O)Nc2nc(SC)ns2)c1	–	·	·	·	–	·
CCC(=O)N(CCc1ccccc1)Cc1cc2cc(OC)ccc2[nH]c1=O	–	–	·	–	–	·
O=C(Nc1ccc(Cc2ccncc2)cc1)c1cc(F)c(F)cc1Cl	–	–	–	–	31	48
COc1cc2c(cc1OC)CN(C(=O)/C=C/c1cccs1)CC2	–	63	·	81	59	52
Cc1ccc(-n2ncc(Br)c(Br)c2=O)cc1	–	106	94	101	102	30
COc1ccc(C2=NN(C(=O)c3cccs3)C(O)(C(F)(F)F)C2)cc1 (stereo not drawn)	–	–	–	–	54	41
Cc1cc(C)cc(NC(=S)N(CCN(C)C)Cc2cccs2)c1	–	–	–	–	–	·
CCN(CC)c1ccc2nc3ccccc3[n+](CC)c2c1	–	·	·	·	34	33
COc1ccc(-n2c(=O)[nH]c3cc(C(=O)NCCc4ccccc4)ccc3c2=O)cc1OC	–	·	·	·	–	·
Cc1cc(C)c(S(=O)(=O)Nc2ccc3c(c2)CCC3)c(C)c1	–	–	–	–	–	·
COc1ccccc1-c1cc(C(=O)NC2CCN(C)CC2)c2ccc(Cl)c(C)c2n1	–	·	·	·	30	–
CCC1CCCCN1CCCNC(=O)c1cc2c(=O)oc3ccc(C)cc3c2s1 (stereo not drawn)	–	·	·	·	–	·
O=S(=O)(NC1c2cccc3cccc(c23)C1N1CCNCC1)c1ccc(Cl)cc1 (stereo not drawn)	–	–	–	–	36	–
CCOc1ccc(/C=C/c2nc(C#N)c(NCCCOC)o2)cc1	–	·	·	·	74	61
CC(C)(C)C(=O)COC(=O)c1ccc2c(c1)C(=O)N(Cc1ccco1)C2=O	–	·	·	·	–	·
COCCNC(=O)CN(C(=O)c1ccc(N2CCCC2)nc1)c1ccc(F)c(Cl)c1	–	·	·	·	–	·
CCOC(=O)c1c(CSC(=N)N)n(C)c2cc(Br)c(OC(C)=O)cc12	–	–	·	–	24	–
COc1ccc(S(=O)(=O)N2CCCOC2CNC(=O)C(=O)NCc2ccccn2)cc1 (stereo not drawn)	–	·	·	·	–	·
COc1cc(C(=O)Nc2ccc(C)cc2)c2ccccc2n1	–	·	·	·	84	65
SMILES	KLF5 inhibitor	BaF3 parental	APP 5UTR inh	Ba/F3 V617F tox	IEC-6 cytotox	IEC-6 cytotox cf
CNC(C)C#Cc1c(-c2cc(OC)c(OC)c(OC)c2)noc1C (stereo not drawn)	–	·	·	·	–	·
CCN(CC)CCCN1CC(=O)N2[C@@H](Cc3c([nH]c4ccccc34)C2(C)C)C1=O	–	·	·	·	–	·
O=C(c1ccc(CS(=O)c2ccccc2Cl)o1)N1CCN(c2ccccn2)CC1 (stereo not drawn)	–	·	·	·	56	45
Cc1ccc(Oc2nc3ccccn3c(=O)c2/C=C(\C#N)C(=O)NC2CCS(=O)(=O)C2)c(C)c1 (stereo not drawn)	–	·	·	·	56	34
COc1ccc(N2CCN(C(=O)c3cccnc3)CC2)c([N+](=O)[O-])c1	–	–	–	–	–	·
COc1ccc(-c2c(-c3cc(OC)c(OC)c(OC)c3)noc2C)cn1	–	·	·	·	80	54
COc1cccc(CN2C(=O)C3(C(C#N)=C(N)OC4=C3C(=O)CCC4)c3ccccc32)c1 (stereo not drawn)	–	89	–	72	59	54
COC(=O)[C@@H]1Cc2c([nH]c3ccccc23)C(C)(C)N1C(=O)CCl	–	·	·	·	95	36
Cc1cnc(NC(=O)COc2cccc3c2OC(C)(C)C3)s1	–	–	–	–	30	34
Cc1cc(C)nc(NC(=O)c2cccc(Br)c2)n1	–	·	·	·	–	·
Cc1cccc(N2CCN(C(=O)c3cc(S(=O)(=O)N4CCCC4)cn3C)CC2)c1C	–	·	·	·	52	–
Cc1ccc(C(C)C)c(OCC(=O)NN=C(CCl)CCl)c1	–	–	·	–	–	·
Cn1c(-c2ccccc2)c(/C=N/NC(=O)c2cccnc2)c2ccccc21	–	–	–	–	–	·
c1ccc2c(c1)N1CCCN=C1N2CCN1CCCCC1	–	–	–	–	–	·
COc1ccc(C(=O)NCc2nnc(SCC(=O)Nc3nc4ccccc4s3)o2)cc1	–	–	–	–	64	–
CCN1/C(=C/c2ccc3cc(C)ccc3[n+]2CC)Sc2ccccc21	–	106	81	102	50	70
N#CC(C#N)=C1C=CC=CN1/C(=C\c1ccco1)C(=O)c1ccccc1	–	71	96	92	74	–
CCOc1cc(S(=O)(=O)NCc2ccncc2)ccc1Cl	–	84	–	64	24	–
O=C(NNC(=O)c1oc2ccccc2c1-n1cccc1)c1ccco1	–	–	–	–	–	·
O=C1S/C(=C/c2ccc(N3CCOCC3)o2)C(=O)N1Cc1ccc(F)cc1	–	–	–	–	–	·
CCSc1nsc(NC(=O)Nc2cccc(F)c2)n1	–	·	·	·	46	32
Cc1ccc(NC(=O)CS(=O)CC(=O)N(C(C)C(=O)NC2CCCCC2)C(C)(C)C)cc1 (stereo not drawn)	–	–	–	–	–	·
CS(=O)(=O)N(CC(=O)N1CCC(C(N)=O)CC1)Cc1ccc(Cl)c(Cl)c1	–	·	·	·	–	·
CC(=O)c1ccc(NC(=O)Nc2cccc3ccccc23)cc1	–	·	·	·	–	·
COc1cc(C(=O)NCCOc2cc(C)cc(C)c2)cc(OC)c1OC	–	·	·	·	62	42
SMILES	KLF5 inhibitor	BaF3 parental	APP 5UTR inh	Ba/F3 V617F tox	IEC-6 cytotox	IEC-6 cytotox cf
CCOC(=O)c1[nH]c(C)c(C(=O)Nc2ccccc2C)c1C	–	66	84	71	56	51
Cc1ccc(NS(=O)(=O)c2c(C(=O)N3CCCCCC3)c(C)n(C)c2C)c(C)c1	–	·	·	·	–	·
NCCNc1ccc(C(=O)N2c3ccccc3Sc3ccccc32)cc1[N+](=O)[O-]	–	·	·	·	35	24
COc1ccc(S(=O)(=O)N2N=C(C)Oc3ccccc3C2=O)cc1	–	76	85	86	68	45
CC(C)n1c(-c2ccc(N(C)C)cc2)nc2ccccc21	–	–	–	–	–	·
COc1cccc(C(=O)COc2ccc3c(C)cc(=O)oc3c2)c1	–	·	·	·	28	–
Cc1ccc(C)c(OCC(=O)Nc2cc(NC(=O)COc3cc(C)ccc3C)cc(C(=O)O)c2)c1	–	·	·	·	–	·
CCn1c(=O)c2cc(C(=O)NCCCOC)sc2c2ccccc21	–	·	·	·	22	–
CC(C)C[C@H](N)c1nnc(SCC(=O)Nc2ccc(Br)cc2)o1	–	·	·	·	–	·
